Measurements published in PubChem BioAssay AID1159580 (chemical genetic matrix, 2015).
Screen size: about 5,500 compounds; about 2,000 (36%) were called active. About 18% were inconclusive and are not listed. Cut-off read from the data, not from the text of the source: active = normalized growth mostly below about 0.91 (no sharp cut-off); inconclusive = no clear call, values can overlap the other calls; inactive = mostly above about 0.92. Some of the results follow.

Experiment: chemical genetic growth profiling, strain panel (AID 1159580);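 note: tested at 20 µM; growth read once vehicle control cultures reached saturation at 30 °C; 1 = growth at the plate median or of vehicle wells; lower values mean less growth of the strain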
Details: S. cerevisiae deletion strains, growth OD
[1] = locus YDL101C, strain DUN1, active compounds read low
[2] = locus YHR030C, strain SLT2, active compounds read low
[3] = locus YHR079C, strain IRE1, active compounds read low
[4] = locus YJL095W, strain BCK1, active compounds read low
[5] = locus YJR066W, strain TOR1, active compounds read low
[6] = locus YLR113W, strain HOG1, active compounds read low
[7] = locus YNL183C, strain NPR1, active compounds read low
[8] = locus YOR061W, strain CKA2, active compounds read low
[9] = locus YOR231W, strain MKK1, active compounds read low
[10] = locus YPL256C, strain CLN2, active compounds read low

Measured: normalized growth

Fc1ccc(N/N=C\Cc2nnnn2-c2ccccc2)c(F)c1
active: locus YDL214C, strain PRR2, active compounds read low 0.554 | locus YDR477W, strain SNF1, active compounds read low 0.332 | locus YER123W, strain YCK3, active compounds read low 0.283 | locus YER133W, strain GLC7, active compounds read low 0.592 | locus YFR019W, strain FAB1, active compounds read low 0.414 | locus YGR040W, strain KSS1, active compounds read low 0.478 | locus YGR052W, strain FMP48, active compounds read low 0.302 | locus YGR092W, strain DBF2, active compounds read low 0.122 | [2] 0.387 | [3] 0.366 | locus YHR082C, strain KSP1, active compounds read low 0.571 | [4] 0.16 | locus YJL157C, strain FAR1, active compounds read low 0.519 | locus YJR066W, strain TOR1 (second series), active compounds read low 0.246 | [5] 0.356 | locus YKL048C, strain ELM1, active compounds read low 0.55 | locus YKL067W, strain YNK1, active compounds read low 0.427 | locus YKL101W, strain HSL1, active compounds read low 0.341 | locus YKL203C, strain TOR2, active compounds read low 0.481 | [6] 0.426 | locus YLR133W, strain CKI1, active compounds read low 0.55 | locus YLR403W, strain SFP1, active compounds read low 0.429 | locus YML070W, strain DAK1, active compounds read low 0.249 | locus YMR205C, strain PFK2 (second series), active compounds read low 0.646 | locus YNL020C, strain ARK1, active compounds read low 0.536 | [7] 0.358 | locus YNL307C, strain MCK1 (second series), active compounds read low 0.189 | locus YOL136C, strain PFK27, active compounds read low 0.385 | [8] 0.222 | locus YOR119C, strain RIO1, active compounds read low 0.408 | [9] 0.328 | locus YPL031C, strain PHO85, active compounds read low 0.315 | locus YPL153C, strain RAD53, active compounds read low 0.359 | locus YPL204W, strain HRR25, active compounds read low 0.406 | [10] 0.537
inactive: locus YAR019C, strain CDC15, active compounds read low 0.957 | locus YBL105C, strain PKC1, active compounds read low 0.951 | locus YBR135W, strain CKS1, active compounds read low 0.947 | locus YBR136W, strain MEC1, active compounds read low 0.952 | locus YBR160W, strain CDC28, active compounds read low 0.961 | locus YDL017W, strain CDC7, active compounds read low 0.956 | locus YDL028C, strain MPS1, active compounds read low 0.955 | [1] 0.967 | locus YDL108W, strain KIN28, active compounds read low 0.948 | locus YDL132W, strain cdc53, active compounds read low 0.952 | locus YDR052C, strain DBF4, active compounds read low 0.946 | locus YDR054C, strain cdc34, active compounds read low 0.904 | locus YDR226W, strain ADK1, active compounds read low 0.95 | locus YFL009W, strain cdc4, active compounds read low 0.954 | locus YFL029C, strain CAK1, active compounds read low 0.955 | locus YFR003C, strain YPI1, active compounds read low 0.955 | locus YFR028C, strain CDC14, active compounds read low 0.953 | locus YHR205W, strain SCH9, active compounds read low 0.622 | locus YIL147C, strain SLN1, active compounds read low 0.958 | locus YJL128C, strain PBS2, active compounds read low 0.963 | locus YJR016C, strain ILV3, active compounds read low 0.973 | locus YKL193C, strain SDS22, active compounds read low 0.954 | locus YMR001C, strain CDC5, active compounds read low 0.951 | locus YMR277W, strain FCP1, active compounds read low 0.952 | locus YNL006W, strain LST8, active compounds read low 0.962 | locus YNL161W, strain CBK1, active compounds read low 0.954 | locus YNL207W, strain RIO2, active compounds read low 0.952 | locus YNL222W, strain SSU72, active compounds read low 0.954 | locus YOL078W, strain AVO1, active compounds read low 0.947 | locus YOR329C, strain SCD5, active compounds read low 0.964 | locus YPL209C, strain IPL1, active compounds read low 0.958 | locus YPR025C, strain CCL1, active compounds read low 0.956 | locus YPR106W, strain ISR1, active compounds read low 0.976 | locus YPR111W, strain DBF20, active compounds read low 0.97 | strain NNK1, active compounds read low 0.971 | strain TSCII, active compounds read low 0.945

CS(=O)(=O)c1ccc([C@@H](O)[C@H](CF)NC(=O)C(Cl)Cl)cc1
inactive: [2] 1.03 | [3] 0.953 | [4] 0.973 | [5] 0.956 | [6] 0.935 | [7] 0.909 | [9] 0.969 | [10] 0.943

Cc1cc(=O)c2c(O)c3c(cc2o1)OCC(C)CC3 (stereo not drawn)
inactive: locus YBR021W, strain FUR4, active compounds read low 0.993 | locus YBR229C, strain ROT2, active compounds read low 0.981 | locus YCL029C, strain bik1, active compounds read low 0.912 | locus YDL035C, strain GPR1, active compounds read low 0.954 | locus YDL074C, strain BRE1, active compounds read low 0.818 | [1] 0.898 | locus YDL185W, strain tfp1, active compounds read low 0.915 | locus YDR162C, strain NBP2, active compounds read low 0.885 | locus YER167W, strain BCK2, active compounds read low 0.961 | locus YGL078C, strain dbp3, active compounds read low 0.936 | locus YHR094C, strain hxt1, active compounds read low 0.926 | locus YHR129C, strain ARP1, active compounds read low 0.926 | locus YIL066C, strain RNR3, active compounds read low 0.941 | locus YIL073C, strain SPO22, active compounds read low 0.796 | [4] 0.815 | locus YJL134W, strain LCB3, active compounds read low 0.969 | locus YJL187C, strain SWE1 (second series), active compounds read low 0.908 | locus YJR043C, strain POL32, active compounds read low 0.966 | locus YKL009W, strain mrt4, active compounds read low 0.897 | locus YKL085W, strain MDH1 (second series), active compounds read low 0.942 | locus YKL085W, strain MDH1, active compounds read low 0.942 | locus YLR058C, strain SHM2, active compounds read low 0.926 | locus YLR102C, strain apc9, active compounds read low 0.928 | locus YLR268W, strain sec22, active compounds read low 0.914 | locus YML016C, strain PPZ1, active compounds read low 0.976 | locus YNL067W, strain RPL9B, active compounds read low 0.919 | locus YNL250W, strain rad50, active compounds read low 0.902 | locus YNL271C, strain bni1, active compounds read low 0.922 | locus YNL298W, strain CLA4, active compounds read low 0.929 | locus YNR052C, strain pop2, active compounds read low 0.932 | locus YOL012C, strain htz1 1.02 | [8] 0.98 | locus YOR069W, strain VPS5, active compounds read low 0.96 | locus YPR141C, strain kar3, active compounds read low 0.918
active: locus YDL192W, strain arf1, active compounds read low 0.848 | locus YDR101C, strain arx1, active compounds read low 0.896 | locus YDR318W, strain mcm21, active compounds read low 0.858 | locus YDR388W, active compounds read low 0.909 | locus YDR502C, strain sam2, active compounds read low 0.858 | locus YER110C, active compounds read low 0.893 | locus YER155C, strain BEM2, active compounds read low 0.849 | locus YGL086W, strain mad1, active compounds read low 0.846 | locus YGL248W, strain PDE1, active compounds read low 0.881 | locus YGR078C, strain PAC10, active compounds read low 0.8 | locus YGR135W, strain pre9, active compounds read low 0.806 | locus YGR252W, strain gcn5, active compounds read low 0.689 | locus YHR079C, strain IRE1 (second series), active compounds read low 0.925 | locus YHR200W, strain rpn10, active compounds read low 0.868 | locus YIL125W, strain kgd1, active compounds read low 0.924 | locus YIR030C, strain dcg1, active compounds read low 0.912 | locus YJL168C, strain set2, active compounds read low 0.914 | locus YKL068W, active compounds read low 0.921 | locus YKR001C, strain vps1, active compounds read low 0.797 | locus YLR039C, strain RIC1, active compounds read low 0.673 | locus YLR371W, strain rom2, active compounds read low 0.821 | locus YLR418C, strain cdc73, active compounds read low 0.591 | locus YML032C, strain rad52, active compounds read low 0.881 | locus YML124C, strain tub3, active compounds read low 0.91 | locus YMR078C, strain ctf18, active compounds read low 0.899 | locus YMR223W, strain ubp8, active compounds read low 0.879 | locus YMR307W, strain GAS1, active compounds read low 0.588 | locus YNL153C, strain GIM3, active compounds read low 0.704 | locus YNL233W, strain BNI4, active compounds read low 0.826 | locus YNL307C, strain MCK1, active compounds read low 0.719 | locus YNL322C, strain KRE1, active compounds read low 0.923 | locus YOL147C, strain pex11, active compounds read low 0.887 | locus YOR136W, strain idh2, active compounds read low 0.915 | locus YOR144C, strain elg1, active compounds read low 0.91 | locus YOR184W, strain ser1, active compounds read low 0.725 | locus YOR316C, strain cot1, active compounds read low 0.918 | locus YPR119W, strain clb2, active compounds read low 0.914 | locus YPR163C, strain tif3, active compounds read low 0.855 | locus YPR167C, strain met16, active compounds read low 0.868 | strain wtn01, active compounds read low 0.897
